Shown are actives, neighbours in structure and some others; about 0.58% of the full set was active somewhere.
SK-BR-3 tox 24h: SK-BR-3 proliferation inhibitors, primary screen, cell-based, human, 24 h; SK-BR-3 viability, CellTiter-Glo ATP luminescence; active compounds read low; viability, % at 10 µM; actives 0.47% (n = 41,000);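 active = viability at or below the median of all test compounds minus 3 SD, in both replicates if run twice, cut at about 45% in these data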;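 also: 100% = median untreated cell wells and 0% = median positive control drug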
Htt clearance: clearance of mutant huntingtin inclusions, primary screen, imaging, HeLa Exon1htt(103Q)mCFP, confocal imaging | inhibition, % at 1.5 µM | AID 853, 2007 | actives 0.42% (n = 47,000) | aggregate imaging; zero = plate's median compound well;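 active = inhibition of aggregate fluorescence above about 70%, also judged a hit by eye on the cell image, limit read from the data, passing the limit was not always enough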;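 also: cells exposed to compound for three days before fixation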
Numbers without * were called inactive; . = not tested or not shown.

SMILES	SK-BR-3 tox 24h	Htt clearance
Cc1ccc(C2CC(C(F)F)n3ncc(C(=O)Nc4cnn(Cc5ccccc5C)c4)c3N2)cc1 (stereo not drawn)	32.1*	.
CCOC(=O)c1c(NC(=O)CSc2nc3c(c(=O)n(C)c(=O)n3C)n2CC)sc(C)c1C	43.9*	.
COC(=O)c1ccc(-c2sc3nc(N4CCOCC4)c4c(c3c2N)CC(C)(C)OC4)o1	33.7*	.
C=CCn1c(N)cc(=O)nc1SC(C)C(=O)Nc1cccc2ccccc12 (stereo not drawn)	.	-35.5
Cc1c(NC(=O)c2ccccc2)c(=O)n(-c2ccccc2)n1C	.	77.7*
Cc1ccc(NC2=NCC(=O)N2Cc2ccc3c(c2)OCO3)cc1	89.0	.
Cc1ccc(CNC(=O)Cn2c(=O)oc3ccccc32)o1	38.0*	.
O=C1c2oc3ccccc3c(=O)c2C(c2ccc(Cl)cc2)N1c1ncccn1 (stereo not drawn)	90.9	.
O=[N+]([O-])c1nn(-c2ccc3c(c2)OCCO3)n(O)c1=NC1CCCCC1	.	-468.2
COc1ccc(OC)c(S(=O)(=O)Nc2ccc(O)c3ccccc23)c1	.	44.3
COc1ccc(NC(=O)CSc2nc3c(c(=O)n2-c2ccc(C)cc2)SCC3)c(OC)c1	91.9	.
CCCCC(=O)Nc1ccc(C(=O)N2CCN(C)CC2)cc1	92.9	-69.7
COC(=O)c1ccccc1NC(=O)CN1CCC(NC(=O)c2ccc(C)cc2)CC1	.	-4.9
Cc1ccc(O)c(/C=N/NC(=O)C2=NNC(c3ccccc3)(c3ccccc3)C2)c1	.	71.1*
COCCN(CCOC)S(=O)(=O)c1ccc(C(=O)Nc2nnc(C3CC3)o2)cc1	81.8	2.4
CCOC(=O)c1sc2nccc(N(C)C)c2c1N=CNOC	.	73.0*
O=C(NCc1cccs1)c1nc2c(nnn2Cc2ccccc2Cl)c(=O)[nH]1	22.4*	.
O=C(O)C1C2C=CC3(CN(Cc4ccncc4)C(=O)C13)O2 (stereo not drawn)	78.5	.
O=C(CN(Cc1ccccc1)S(=O)(=O)c1ccc(F)cc1)NCCC1=CCCCC1	.	76.0*
Cc1ccc(CNC(=O)CSc2n[nH]c(N)n2)cc1	82.8	82.2*
CCc1ccc(N=c2c([N+](=O)[O-])nn(-c3ccccc3)n2O)cc1	.	70.9*
CCCc1sc(N/N=C/c2ccccn2)nc1-c1ccc(F)cc1	.	81.9*
CCN(CC)S(=O)(=O)c1ccc(C(=O)OCn2nnc3ccccc3c2=O)cc1	.	45.4
Cc1nc2sc3c(c2c2nc(-c4ccco4)nn12)CC(C)(C)OC3	102.6	.
COc1cc2c(C(=O)NCc3ccc4c(c3)OCO4)cn(CC(C)C)c(=O)c2cc1OC	24.7*	4.7
SMILES	SK-BR-3 tox 24h	Htt clearance
COc1ccc(N(C(=O)Cc2cccs2)C(C(=O)NC2CCCCC2)c2cccn2C)cc1OC (stereo not drawn)	.	94.3*
Cc1nc2ccc(C(C(F)(F)F)(C(F)(F)F)C(F)(F)F)cc2[nH]1	84.9	5.3
Cc1cccc2cc(C#N)c(NCCNC(=O)NC3CCCCC3)nc12	99.7	.
COc1ccc(OC)c(NC(=O)CN(c2ccc(OC)c(Cl)c2)S(C)(=O)=O)c1	36.4*	.
Cc1c(NC(=O)c2c(F)c(F)c(F)c(F)c2F)c(=O)n(-c2ccccc2)n1C	91.3	.
CCOC(=O)c1sc2nccc(N(C)C)c2c1N=CNOCc1ccccc1	.	20.2
O=C(Cn1nc(C(F)(F)F)c2c1CCCC2)NCc1ccco1	72.1	.
Cc1ccc(C(=O)C2(C)C3c4cc(Br)ccc4OC(=O)C32C(=O)c2ccco2)cc1 (stereo not drawn)	.	-10.8
CCCCn1c2nc3ccccc3nc2c2c(=N)oc(C)nc21	91.5	.
COc1ccc(OC)c(S(=O)(=O)Nc2ccc(O)c(Sc3ncn[nH]3)c2)c1	76.9	86.2*
O=C(CSC1=NCCS1)Nc1nc2c(s1)CCCC2	42.5*	.
CN1CCN(c2c3c(c(C#N)c4nc5ccccc5n24)CCCC3)CC1	96.1	.
O=C(COc1ccccc1)NCC1CCCO1 (stereo not drawn)	.	-6.0
CCCC(=O)C1=C(c2ccccc2)C(C#N)(C#N)C(C#N)=C1N	99.6	30.8
CCOC(=O)Nc1nnc(-c2ccc(OC)c(OC)c2)s1	87.5	-1.8
O=C(CCCCn1c(=O)c2ccccc2n(CC(=O)Nc2ccc(F)cc2)c1=O)NCc1ccco1	80.1	.
CCOC(=O)N1CCN(C(=O)CN(c2ccc(Oc3ccccc3)cc2)S(C)(=O)=O)CC1	85.0	.
COc1cc(Cn2c(-c3nonc3N)nc3ccccc32)ccc1C	35.5*	-188.7
COc1cc(NC(=O)Nc2cccc(C(C)=O)c2)cc(OC)c1OC	95.0	75.2*
C=CCn1c(C)cc(C(=O)CSc2n[nH]c(N)n2)c1C	.	31.2
COC(=O)n1c(=O)oc2cc(S(=O)(=O)N3CCOCC3)ccc21	84.2	.
CCCn1c(SCC(=O)Nc2sc(C)c(C)c2C(=O)OC)nc2c1c(=O)n(C)c(=O)n2C	90.2	.
COc1ccc(Nc2ccnc3ccccc23)cc1	.	90.6*
CC(CS(=O)(=O)c1ccc2ccccc2c1)N1CCN(C2CCCCC2)CC1 (stereo not drawn)	.	34.5
CCOC(=O)C1CCCN(C/C(O)=C(\C#N)c2nc(-c3ccccc3)cs2)C1 (stereo not drawn)	.	-4.0
SMILES	SK-BR-3 tox 24h	Htt clearance
Cc1cc2nnc(SCC(=O)OC(C)C)n2c2ccccc12	.	55.8
COc1cccc(C2NC(=O)NC(C)=C2C(=O)Nc2ccc(C)cc2)c1OC (stereo not drawn)	100.0	-6.5
Cc1oc(-c2ccccc2F)nc1CSCC(=O)NCc1ccc2c(c1)OCO2	.	-25.9
COc1ccc(C(c2nnnn2C2CCCC2)N2CCc3ccccc3C2)cc1OC (stereo not drawn)	74.8	.
O=C1CCCC2=C1C(c1ccsc1)CC(=O)N2c1ccccc1 (stereo not drawn)	.	22.6
COC(=O)c1ccccc1NC(=O)c1cnn2c(C(F)F)cc(C3CC3)nc12	83.3	75.7*
COc1cc(C2c3c(oc4c(C)cc(C)cc4c3=O)C(=O)N2Cc2cccnc2)ccc1O (stereo not drawn)	34.8*	.
CCOC(=O)c1cc2c(=O)n3cccc(C)c3nc2n(Cc2ccccc2Cl)c1=N	65.6	.
CS(=O)(=O)c1nc(-c2ccccc2)cc(C(F)(F)F)n1	28.0*	.
O=C(OCc1nnc(-c2ccccc2)o1)c1ccc(S(=O)(=O)NCc2ccco2)cc1	78.7	71.3*
Cn1cccc1C(C(=O)NC1CCCCC1)N(C(=O)Cc1cccs1)c1ccc2c(c1)OCCO2 (stereo not drawn)	85.3	.
COC(=O)c1ccccc1NC(=O)CN1CCN(C23CC4CC(CC(C4)C2)C3)CC1	41.5*	.
Cc1ccc(-c2nnn(CC(=O)Nc3ccccc3-c3ccccc3)n2)c(-n2cnnn2)c1	97.1	-16.2
COC(=O)c1cc(OC)c(OC)cc1NC(=O)c1cc(C)on1	94.5	-40.2
O=C(Nc1cccc(Cl)c1N1CCCC1)c1cccc(-c2cc3ccccc3oc2=O)c1	.	8.0
COc1cc(NCCCC(C)N)c2ncccc2c1 (stereo not drawn)	23.2*	21.9
CCOc1cc2[nH]c(=O)n(CCC(=O)N3CCN(c4ccccc4OC)CC3)c(=O)c2cc1OCC	.	22.9
O=C(c1cc2c(=O)oc3ccccc3c2s1)N1CCN(c2ccccn2)CC1	112.2	.
O=C(CCCNC(=O)/C(=C\c1ccc(F)cc1)NC(=O)c1ccccc1)OCc1ccccc1	.	-31.2
S=C1NCCOCCOCCOCCN1	.	17.1
Cc1cc(C)n(-c2ccc(C(=O)OCc3nnc(-c4ccccc4)o3)cc2)n1	85.8	.
CCOc1ccc(C(O)C(CN2CCOCC2)c2ccccc2)cc1 (stereo not drawn)	.	-37.1
COC1=CC(=O)OC12CCCCC2	85.7	70.3*
CC1(C)Oc2nc3ccccc3n2/C1=C\C#N	.	33.9
O=C(NCCc1ccccc1)c1cnn2c(C(F)F)cc(C3CC3)nc12	92.7	.
Cn1c(=O)c2c(nc(SCC(=O)NCc3ccc4c(c3)OCO4)n2Cc2ccc(Cl)cc2)n(C)c1=O	.	81.2*

Source: PubChem BioAssay (several laboratories)
